Assay results: PubChem BioAssay AID1159580 (chemical genetic matrix, 2015)
Several values for one entry are separate records, joined by “and”; a condition that tells them apart may be missing. Equal values may be shown once. Hit rate of the full screen: of about 5,500 compounds, about 2,000 (36%) were called active. About 18% were inconclusive and are not listed. No stated cut-off is given here; in the data, active means normalized growth mostly below about 0.91 (no sharp cut-off); inconclusive means no clear call, values can overlap the other calls; inactive means mostly above about 0.92. Some of the results follow.

Test: chemical genetic growth profiling, strain panel (AID 1159580);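 further: tested at 20 µM; growth read once vehicle control cultures reached saturation at 30 °C; 1 = growth at the plate median or of vehicle wells; lower values mean less growth of the strain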
Details: S. cerevisiae deletion strains, growth OD

Measured: normalized growth

CC(C)=CC1C(CO)C1(C)C (centres undefined)
inactive: locus YAL021C, strain ccr4, hits give low values 1.01 | locus YAL026C, strain drs2, hits give low values 1.03 | locus YAL030W, strain snc1, hits give low values 1.02 | locus YBL061C, strain skt5, hits give low values 1.02 | locus YBR009C, strain hhf1, hits give low values 1.03 | locus YBR021W, strain FUR4, hits give low values 1.02 | locus YBR023C, strain chs3, hits give low values 1.02 | locus YBR171W, strain sec66, hits give low values 1.03 | locus YBR229C, strain ROT2, hits give low values 1.02 | locus YBR231C, strain swc5, hits give low values 1.02 | locus YBR279W, strain paf1, hits give low values 1.02 | locus YCL011C, strain gbp2, hits give low values 1.02 | locus YCL016C, strain dcc1, hits give low values 1.02 | locus YCL029C, strain bik1, hits give low values 0.994 | locus YCL061C, strain MRC1, hits give low values 1.01 | locus YCL069W, strain vba3, hits give low values 1.01 | locus YCR088W, strain abp1, hits give low values 1.02 | locus YDL005C, strain med2, hits give low values 1.03 | locus YDL035C, strain GPR1, hits give low values 1.03 | locus YDL040C, strain nat1, hits give low values 1.02 | locus YDL074C, strain BRE1, hits give low values 1.03 | locus YDL101C, strain DUN1, hits give low values 1.03 | locus YDL185W, strain tfp1, hits give low values 0.999 | locus YDL192W, strain arf1, hits give low values 1.01 | locus YDR001C, strain nth1, hits give low values 1.01 | locus YDR069C, strain doa4, hits give low values 1.04 | locus YDR101C, strain arx1, hits give low values 1 | locus YDR137W, strain rgp1, hits give low values 1.04 | locus YDR159W, strain sac3, hits give low values 1.03 | locus YDR162C, strain NBP2, hits give low values 1.03 | locus YDR195W, strain ref2 0.992 | locus YDR297W, strain sur2, hits give low values 1.03 | locus YDR318W, strain mcm21, hits give low values 0.995 | locus YDR334W, strain swr1, hits give low values 1.02 | locus YDR335W, strain msn5, hits give low values 1.02 | locus YDR388W, hits give low values 0.999 | locus YDR392W, strain spt3, hits give low values 0.981 | locus YDR502C, strain sam2, hits give low values 0.994 | locus YEL003W, strain gim4, hits give low values 1.02 | locus YEL037C, strain rad23, hits give low values 1.02 | locus YEL061C, strain CIN8 (second series), hits give low values 1.01 | locus YEL061C, strain CIN8, hits give low values 1.01 | locus YER015W, strain faa2, hits give low values 1.02 | locus YER016W, strain bim1, hits give low values 1.02 | locus YER110C, hits give low values 1.01 | locus YER111C, strain swi4, hits give low values 1.02 | locus YER155C, strain BEM2 (second series), hits give low values 1.04 | locus YER155C, strain BEM2, hits give low values 1.01 | locus YER167W, strain BCK2, hits give low values 1.02 | locus YFR010W, strain ubp6, hits give low values 1.03 | locus YGL078C, strain dbp3, hits give low values 1 | locus YGL086W, strain mad1, hits give low values 1.01 | locus YGL167C, strain pmr1, hits give low values 1.02 | locus YGL173C, strain kem1, hits give low values 1.02 | locus YGL227W, strain vid30, hits give low values 1.02 | locus YGL240W, strain doc1, hits give low values 1.04 | locus YGL248W, strain PDE1, hits give low values 1.03 | locus YGL253W, strain hxk2, hits give low values 1.02 | locus YGR078C, strain PAC10, hits give low values 1.04 | locus YGR135W, strain pre9, hits give low values 1.01 | locus YGR252W, strain gcn5, hits give low values 0.989 | locus YHR013C, strain ard1, hits give low values 1.04 | locus YHR027C, strain rpn1, hits give low values 1.02 | locus YHR030C, strain SLT2, hits give low values 1.02 and 0.985 | locus YHR079C, strain IRE1 (second series), hits give low values 1.01 | locus YHR079C, strain IRE1, hits give low values 0.994 | locus YHR094C, strain hxt1, hits give low values 0.984 | locus YHR129C, strain ARP1, hits give low values 1.02 | locus YHR142W, strain chs7, hits give low values 1.01 | locus YHR200W, strain rpn10, hits give low values 1 | locus YIL066C, strain RNR3, hits give low values 1.04 | locus YIL073C, strain SPO22, hits give low values 1.02 | locus YIL125W, strain kgd1, hits give low values 1.01 | locus YIR030C, strain dcg1, hits give low values 1 | locus YJL092W, strain hpr5, hits give low values 1.01 | locus YJL095W, strain BCK1 (second series), hits give low values 1.02 | locus YJL095W, strain BCK1, hits give low values 1.04 and 0.986 | locus YJL115W, strain asf1, hits give low values 1.02 | locus YJL129C, strain trk1, hits give low values 1.02 | locus YJL134W, strain LCB3, hits give low values 1.02 | locus YJL154C, strain vps35, hits give low values 1 | locus YJL164C, strain tpk1, hits give low values 1.02 | locus YJL166W, strain qcr8, hits give low values 1.02 | locus YJL168C, strain set2, hits give low values 0.997 | locus YJL187C, strain SWE1 (second series), hits give low values 1.04 | locus YJL187C, strain SWE1, hits give low values 1.02 | locus YJR043C, strain POL32, hits give low values 1.04 | locus YJR066W, strain TOR1, hits give low values 0.957 | locus YKL009W, strain mrt4, hits give low values 1 | locus YKL068W, hits give low values 1.01 | locus YKL085W, strain MDH1 (second series), hits give low values 0.998 | locus YKL085W, strain MDH1, hits give low values 0.998 | locus YKL160W, strain elf1, hits give low values 1.01 | locus YKL190W, strain CNB1, hits give low values 1.02 | locus YKR001C, strain vps1, hits give low values 1.01 | locus YKR026C, strain gcn3, hits give low values 0.994 | locus YKR091W, strain srl3, hits give low values 1.02 | locus YLL001W, strain dnm1, hits give low values 1.03 | locus YLL026W, hits give low values 1.02 | locus YLL041C, strain sdh2, hits give low values 1.01 | locus YLR027C, strain aat2, hits give low values 1.02 | locus YLR039C, strain RIC1, hits give low values 1.07 | locus YLR058C, strain SHM2, hits give low values 1.02 | locus YLR102C, strain apc9, hits give low values 0.989 | locus YLR113W, strain HOG1, hits give low values 0.976 | locus YLR221C, strain rsa3, hits give low values 1.02 | locus YLR258W, strain gsy2, hits give low values 1.03 | locus YLR262C, strain YPT6 (second series), hits give low values 1.02 | locus YLR262C, strain YPT6, hits give low values 1.07 | locus YLR268W, strain sec22, hits give low values 0.999 | locus YLR320W, strain mms22, hits give low values 1.04 | locus YLR330W, strain CHS5, hits give low values 1.02 | locus YLR342W, strain FKS1 (second series), hits give low values 1.02 | locus YLR342W, strain FKS1, hits give low values 1.03 | locus YLR357W, strain rsc2, hits give low values 1.04 | locus YLR370C, strain arc18, hits give low values 1.01 | locus YLR371W, strain rom2, hits give low values 1 | locus YLR384C, strain iki3, hits give low values 0.999 | locus YLR418C, strain cdc73, hits give low values 0.99 | locus YML016C, strain PPZ1, hits give low values 1.02 | locus YML032C, strain rad52, hits give low values 0.997 | locus YML120C, strain ndi1, hits give low values 1.02 | locus YML124C, strain tub3, hits give low values 1.01 | locus YMR058W, strain fet3, hits give low values 1.01 | locus YMR078C, strain ctf18, hits give low values 0.99 | locus YMR125W, strain sto1, hits give low values 1.03 | locus YMR129W, hits give low values 1.01 | locus YMR205C, strain PFK2, hits give low values 1.04 | locus YMR223W, strain ubp8, hits give low values 1.01 | locus YMR231W, strain pep5, hits give low values 1.02 | locus YMR263W, strain SAP30, hits give low values 1.03 | locus YMR307W, strain GAS1, hits give low values 1.11 | locus YNL067W, strain RPL9B, hits give low values 1.04 | locus YNL071W, strain lat1, hits give low values 1.02 | locus YNL153C, strain GIM3, hits give low values 1.04 | locus YNL183C, strain NPR1, hits give low values 0.955 | locus YNL209W, strain ssb2, hits give low values 1.03 | locus YNL233W, strain BNI4, hits give low values 1.03 | locus YNL248C, strain rpa49, hits give low values 1.02 | locus YNL250W, strain rad50, hits give low values 0.994 | locus YNL271C, strain bni1, hits give low values 1 | locus YNL298W, strain CLA4, hits give low values 0.998 | locus YNL307C, strain MCK1, hits give low values 1.01 | locus YNL322C, strain KRE1 (second series), hits give low values 1.02 | locus YNR049C, strain mso1, hits give low values 1.03 | locus YNR052C, strain pop2, hits give low values 0.995 | locus YOL012C, strain htz1 0.795 | locus YOL147C, strain pex11, hits give low values 0.993 | locus YOR001W, strain rrp6, hits give low values 1.01 | locus YOR061W, strain CKA2, hits give low values 1.02 | locus YOR069W, strain VPS5, hits give low values 1.02 | locus YOR070C, strain gyp1, hits give low values 1.02 | locus YOR080W, strain dia2, hits give low values 1.02 | locus YOR083W, strain WHI5, hits give low values 1.01 | locus YOR106W, strain vam3, hits give low values 1.02 | locus YOR136W, strain idh2, hits give low values 0.991 | locus YOR144C, strain elg1, hits give low values 0.991 | locus YOR184W, strain ser1, hits give low values 1.01 | locus YOR231W, strain MKK1, hits give low values 0.978 | locus YOR265W, strain rbl2, hits give low values 1.02 | locus YOR270C, strain vph1, hits give low values 1.03 | locus YOR290C, strain snf2, hits give low values 0.991 | locus YOR316C, strain cot1, hits give low values 0.991 | locus YPL051W, strain arl3, hits give low values 1.01 | locus YPL078C, strain atp4, hits give low values 1.01 | locus YPL106C, strain sse1, hits give low values 1.01 | locus YPL240C, strain hsp82, hits give low values 1.03 | locus YPL241C, strain CIN2, hits give low values 1.02 | locus YPL256C, strain CLN2, hits give low values 0.97 | locus YPR119W, strain clb2, hits give low values 0.989 | locus YPR141C, strain kar3, hits give low values 1 | locus YPR163C, strain tif3, hits give low values 0.99 | locus YPR167C, strain met16, hits give low values 1.01 | strain wtn01, hits give low values 0.99
